Measurements published in PubChem BioAssay (NCATS).
Inconclusive results are not listed. Where a call stands in place of a potency, no number is given. Active and inactive are the calls of the source. Calls follow the shape of the dose curve; as a rule, active = well fitted curve in the direction sought with a large enough effect; inconclusive = small, poorly fitted or top-dose-only effect, or another doubt; inactive = no such curve, though single readings can be large; an effect the other way counts as inactive or inconclusive.

What was measured:
[1] = target: N-terminal Xaa-Pro-Lys N-methyltransferase 1 (Homo sapiens) (UniProt Q9BV86); test: qHTS Assay for Inhibitors of N-terminal methyltransferase 1 (NTMT1): LOPAC validation of the NTMT1 SAHH-coupled ThioGlo3 Assay (AID 1347143); also: nearly all actives have a fitted effect of over 70% in size; also: potency is read from the fitted curve at half-maximal effect
Chain of N-terminal Xaa-Pro-Lys N-methyltransferase 1 (Homo sapiens) (Q9BV86 whole entry, looked up): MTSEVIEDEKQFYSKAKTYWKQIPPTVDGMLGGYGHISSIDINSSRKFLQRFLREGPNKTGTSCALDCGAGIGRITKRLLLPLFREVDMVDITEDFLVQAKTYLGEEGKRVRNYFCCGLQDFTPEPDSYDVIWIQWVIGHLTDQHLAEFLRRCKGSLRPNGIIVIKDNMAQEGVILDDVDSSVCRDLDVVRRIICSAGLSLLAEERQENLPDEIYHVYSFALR
Procedure, shortened: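 Fluorescence read-out (excitation 340nm, emission 450nm) of SAH-derived thiol, measured via SAHH coupling and ThioGlo3, taken immediately and after a 30 min room-temperature reaction, then normalized to the background read. Enzyme: NTMT1 at 125nM; cofactor SAM 100uM in the added reagent.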

[2] = tested on: Zika virus NS2B-NS3 protease (unlinked); test: Optimization of GU AMC qHTS for Zika virus inhibitors: Unlinked NS2B-NS3 protease assay (AID 1347151); also: nearly all actives have a fitted effect of over 80% in size; also: potency is read from the fitted curve at half-maximal effect
Procedure, shortened: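 Unlinked protease (25 nM final); buffer 10 mM Tris-HCl pH 8.0 + 0.01% Tween 20; AMC substrate; 15 min RT, dark; Δfluorescence normalized to no-inhibitor/no-enzyme controls; 4-parameter Hill fit.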

[3] = tested on: Zika virus NS2B-NS3 protease; test: Primary screen GU AMC qHTS for Zika virus inhibitors (AID 1347154); also: nearly all actives have a fitted effect of over 70% in size
Procedure, shortened: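 Unlinked Zika NS2B hydrophilic domain/NS3 protease domain noncovalent complex (25 nM final) in 10 mM Tris-HCl pH 8.0, 0.01% Tween 20, with AMC peptide substrate. Fluorescence (ex 340, em 450 nm) change over 15 min, room temperature; percent inhibition fitted to 4-parameter Hill equation.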

[4] = target: Lysine-specific demethylase 5B (Homo sapiens) (UniProt Q9UGL1); test: Optimization screen for KDM5B Histone Demethylases FDH coupled qHTS against the LOPAC library (AID 1347166)
Chain of Lysine-specific demethylase 5B (Homo sapiens) (Q9UGL1 whole entry, looked up): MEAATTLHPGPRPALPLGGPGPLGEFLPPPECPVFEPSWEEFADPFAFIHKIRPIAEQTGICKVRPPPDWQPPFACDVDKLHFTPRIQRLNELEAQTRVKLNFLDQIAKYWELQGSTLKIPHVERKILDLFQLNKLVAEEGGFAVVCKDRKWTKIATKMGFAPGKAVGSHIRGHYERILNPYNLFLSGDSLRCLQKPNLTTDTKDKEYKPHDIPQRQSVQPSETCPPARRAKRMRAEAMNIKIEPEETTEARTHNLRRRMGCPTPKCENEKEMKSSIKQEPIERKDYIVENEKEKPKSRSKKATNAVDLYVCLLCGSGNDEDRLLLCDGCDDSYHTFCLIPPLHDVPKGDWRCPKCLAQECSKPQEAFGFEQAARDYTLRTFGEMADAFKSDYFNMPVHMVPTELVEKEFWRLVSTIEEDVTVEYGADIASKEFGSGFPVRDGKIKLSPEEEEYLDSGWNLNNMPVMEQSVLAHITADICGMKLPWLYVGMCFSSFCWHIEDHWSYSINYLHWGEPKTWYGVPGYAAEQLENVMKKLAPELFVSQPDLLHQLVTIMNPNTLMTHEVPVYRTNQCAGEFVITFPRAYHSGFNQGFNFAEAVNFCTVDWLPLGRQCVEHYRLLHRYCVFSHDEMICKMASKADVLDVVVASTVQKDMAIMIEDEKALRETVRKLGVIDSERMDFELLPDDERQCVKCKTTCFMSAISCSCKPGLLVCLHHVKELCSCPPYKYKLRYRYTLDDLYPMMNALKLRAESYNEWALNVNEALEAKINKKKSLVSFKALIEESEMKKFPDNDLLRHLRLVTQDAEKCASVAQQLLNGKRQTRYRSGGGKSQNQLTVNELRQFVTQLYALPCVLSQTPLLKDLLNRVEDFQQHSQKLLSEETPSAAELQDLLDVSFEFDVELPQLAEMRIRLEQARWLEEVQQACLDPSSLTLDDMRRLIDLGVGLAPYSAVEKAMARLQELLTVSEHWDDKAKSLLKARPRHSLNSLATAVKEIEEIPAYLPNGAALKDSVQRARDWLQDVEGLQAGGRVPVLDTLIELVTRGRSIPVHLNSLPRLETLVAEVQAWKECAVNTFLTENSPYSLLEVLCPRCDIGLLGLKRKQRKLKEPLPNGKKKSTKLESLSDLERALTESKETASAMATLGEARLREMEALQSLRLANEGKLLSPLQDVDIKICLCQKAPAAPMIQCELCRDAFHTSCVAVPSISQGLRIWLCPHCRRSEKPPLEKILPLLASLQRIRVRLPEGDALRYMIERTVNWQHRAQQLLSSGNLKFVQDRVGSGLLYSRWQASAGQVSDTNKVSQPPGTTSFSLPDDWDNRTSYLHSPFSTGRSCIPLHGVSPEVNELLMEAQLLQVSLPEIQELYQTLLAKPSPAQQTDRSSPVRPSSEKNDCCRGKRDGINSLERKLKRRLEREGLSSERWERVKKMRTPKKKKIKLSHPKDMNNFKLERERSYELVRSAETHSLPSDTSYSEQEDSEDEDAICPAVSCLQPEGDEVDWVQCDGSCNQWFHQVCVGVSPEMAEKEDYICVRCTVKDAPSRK
Procedure, shortened: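 KDM5BDeltaAP (200nM final) preincubated 10 min with compound, then 12.5uM H3K4Me3, 25uM a-ketoglutarate, ascorbate, Fe(II), NAD+ and FDH added; 50mM HEPES pH 7.5, 0.01% Tween-20. NADH fluorescence (340/450 nm) change over 30 min, room temperature.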

[5] = Confirmatory screen GU Rhodamine qHTS for Zika virus inhibitors qHTS (AID 1347157); also: potency is read from the fitted curve at half-maximal effect; nearly all actives have a fitted effect of over 70% in size
Procedure, shortened: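 Percent inhibition derives from the 15-min fluorescence change (ex 480, em 540 nm), normalized to no-enzyme and no-inhibitor wells. Reactions contained 25 nM NS2B-NS3 complex and 1.5 microM substrate in 10 mM Tris-HCl pH 8.0.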

[6] = ZIKV-mCherry secondary qHTS for Zika virus inhibitors (AID 1347158); conditions: Vero cells, ZIKV-mCherry infection imaging, 48-72 h; also: potency is read from the fitted curve at half-maximal effect
Procedure, shortened: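 Vero cells, 5,000/well, plated overnight at 37 °C, then compound added and infected with recombinant ZIKV-mCherry at MOI 1 for 48-72 h. PFA-fixed, Hoechst nuclear stain, high-content imaging; cells with mCherry intensity above 450 RFU scored infected, reported as percent infection.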

[7] = Confirmatory screen NINDS Rhodamine qHTS for Zika virus inhibitors (AID 1347161); also: potency is read from the fitted curve at half-maximal effect; nearly all actives have a fitted effect of over 60% in size
Procedure, shortened: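 Each compound, titrated, sat 15 min with 25 nM linked protease before 1.5 microM Rhodamine110 substrate went in. Fluorescence gain over the next 15 min, in pH 8.0 Tris with Tween 20, gave Hill-fitted curves.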

[8] = tested on: Zika virus NS2B-NS3 protease (linked); test: 384 well plate NINDS AMC confirmatory qHTS for Zika virus inhibitors (AID 1347163); conditions: Recombinant NS2B-NS3 protease, Ac-VKTGKR-AMC fluorescence; also: potency is read from the fitted curve at half-maximal effect; nearly all actives have a fitted effect of over 50% in size
Procedure, shortened: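 Linked protease 5/30/60 nM final; cpds up to 1 mM final, ~15 min preinc. Substrate Ac-VKTGKR-AMC 30 microM final. RT, dark, 25 min; FI ex 355/em 460; normalized to no-enzyme/no-inhibitor ctrls.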

[9] = tested on: Zika virus NS2B-NS3 protease (linked construct); test: 384 well plate NINDS Rhodamine confirmatory qHTS for Zika virus inhibitors (AID 1347164);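 also: fluorescence from protease cleavage of Ac-LKRR-rhodamine 110 substrate; potency is read from the fitted curve at half-maximal effect; nearly all actives have a fitted effect of over 65% in size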
Procedure, shortened: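 Enzyme (final 5/30/60 nM) + cpd (DMSO), ~15 min; add Ac-LKRR-Rd 10 microM final; 25 min RT, dark; FI ex 485/em 538; normalized to no-enzyme, no-inhibitor ctrls; aprotinin intraplate ctrl.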

Furin (Homo sapiens) = Furin (Homo sapiens) (UniProt P09958); test: Furin counterscreen qHTS for Zika virus inhibitors (AID 1347149);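 also: purified recombinant full-length human furin enzyme at 5 nM; fluorescence gain from furin cutting a BOC-RVRR-AMC peptide substrate over 15 min; top concentration of the series differs between compounds; nearly all actives have a fitted effect of over 70% in size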
Chain of Furin (Homo sapiens) (P09958 whole entry, looked up): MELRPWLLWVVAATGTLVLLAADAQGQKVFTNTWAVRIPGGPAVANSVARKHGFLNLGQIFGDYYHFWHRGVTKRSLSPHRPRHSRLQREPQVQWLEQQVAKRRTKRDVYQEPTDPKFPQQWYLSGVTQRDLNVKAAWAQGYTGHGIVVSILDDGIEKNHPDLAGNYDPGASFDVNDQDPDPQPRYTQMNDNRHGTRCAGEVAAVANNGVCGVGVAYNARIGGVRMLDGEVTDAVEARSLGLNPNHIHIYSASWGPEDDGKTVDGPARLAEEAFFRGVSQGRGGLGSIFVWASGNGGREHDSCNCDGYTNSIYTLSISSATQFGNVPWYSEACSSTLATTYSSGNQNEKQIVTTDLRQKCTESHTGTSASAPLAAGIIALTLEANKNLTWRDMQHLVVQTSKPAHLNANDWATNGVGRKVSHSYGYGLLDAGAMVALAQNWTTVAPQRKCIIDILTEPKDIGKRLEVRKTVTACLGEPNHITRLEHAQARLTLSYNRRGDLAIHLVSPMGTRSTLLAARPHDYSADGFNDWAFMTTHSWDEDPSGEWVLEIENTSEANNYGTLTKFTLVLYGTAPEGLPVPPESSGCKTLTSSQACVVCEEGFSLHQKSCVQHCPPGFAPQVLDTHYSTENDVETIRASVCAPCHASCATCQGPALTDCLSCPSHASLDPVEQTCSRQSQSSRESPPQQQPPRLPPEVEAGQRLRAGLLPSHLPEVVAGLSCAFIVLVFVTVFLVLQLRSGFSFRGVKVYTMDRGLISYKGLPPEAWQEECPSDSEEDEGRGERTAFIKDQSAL
Procedure, shortened: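 Fluorogenic cleavage of BOC-RVRR-AMC (2 microM final, Km ~15 µM) was monitored (ex 340, em 450 nm) at 37C after 15 min RT preincubation of 5 nM furin with compounds in HEPES pH 7.0 buffer with CaCl2 and Triton X-100. Percent inhibition was fitted to a 4-parameter Hill curve.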

[10] = Vero cells viability qHTS for Zika virus inhibitors (AID 1347167)
Procedure, shortened: (§1)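 Counter-screen for cytotoxicity of hits from NS2B-NS3 protease qHTS. Overnight-attached cells (2.5 x 10^5 cells/mL, DMEM/4% FBS) were dosed in titration, incubated 24 to 48 hours, then assayed by CellTiter Glo.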

[11] = HepG2 cells viability qHTS for Zika virus inhibitors (AID 1347168)
Procedure, shortened: as §1

[12] = Tertiary RLuc qRT-PCR qHTS assay for Zika virus inhibitors (AID 1347169); also: top concentration of the series differs between compounds; nearly all actives have a fitted effect of over 55% in size
Procedure, shortened: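 Vero, 1,000 cells/well, o/n 37 C; cpd pinned in DMSO; ZIKV-RLuc Cambodian, MOI 1-2, 48-72 h 37 C; live-cell RLuc substrate, lum read at 1-1.5 h.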

## N[C@@H](Cn1oc(=O)[nH]c1=O)C(=O)O
[1]
  Potency: inactive
[2]
  Potency: inactive
[3]
  Potency: inactive

## c1ccc2c(c1)[I+]c1ccccc1-2
[1]
  Potency: 50.1 µM (active)
[2]
  Potency: inactive
[3]
  Potency: inactive
[4]
  Potency: inactive

## CN(C(=O)Cc1ccc(Cl)c(Cl)c1)C(CN1CCCC1)c1cccc(OCC(=O)O)c1 (centres undefined)
[1]
  Potency: inactive
[2]
  Potency: inactive
[3]
  Potency: inactive
[4]
  Potency: inactive

## C[N+](C)(C)CC#CCOC(=O)Nc1cccc(Cl)c1
[1]
  Potency: inactive
[2]
  Potency: inactive
[3]
  Potency: inactive

## NC(N)=NOCC[C@H](N)C(=O)O
[1]
  Potency: inactive
[2]
  Potency: inactive
[3]
  Potency: inactive
[4]
  Potency: inactive

## O=[N+]([O-])/C=C/c1ccc2c(c1)OCO2
[1]
  Potency: 39.8 µM (active)
[2]
  Potency: inactive

## CN1C2CCC1CC(OC(c1ccccc1)c1ccccc1N)C2 (centres undefined)
[1]
  Potency: inactive
[2]
  Potency: inactive
[3]
  Potency: inactive

## OCc1cnc[nH]1
[1]
  Potency: inactive
[2]
  Potency: inactive

## NC(CCCCCP(=O)(O)O)C(=O)O (centres undefined)
[1]
  Potency: inactive
[2]
  Potency: inactive

## COc1ccc2c(c1O)-c1cccc3c1[C@@H](C2)N(C)CC3
[1]
  Potency: 56.2 µM (active)
[2]
  Potency: 29.9 µM (active)

## NNC(=O)c1ccc(O)cc1
[1]
  Potency: inactive
[2]
  Potency: inactive

## NNC(N)=O
[1]
  Potency: inactive
[2]
  Potency: inactive

## CP(=O)(O)C1=CCNCC1
[1]
  Potency: inactive
[2]
  Potency: inactive
[3]
  Potency: inactive

## COc1ccc(CNC(=O)/C=C/c2ccc3[nH]cc(CCN(C)C)c3c2)cc1
[1]
  Potency: inactive
[2]
  Potency: inactive

## NCCCP(=O)(O)O
[1]
  Potency: inactive
[2]
  Potency: inactive

## CCCN1CCc2cccc3c2[C@H]1Cc1ccc(O)c(O)c1-3
[1]
  Potency: 15.8 µM (active)
[2]
  Potency: 29.9 µM (active)

## NC(=O)c1cc(N2CC2)c([N+](=O)[O-])cc1[N+](=O)[O-]
[1]
  Potency: inactive
[2]
  Potency: inactive

## CC(=O)c1c(O)c(C)c(O)c(Cc2c(O)c3c(c(C(=O)/C=C/c4ccccc4)c2O)OC(C)(C)C=C3)c1O
[1]
  Potency: 50.1 µM (active)
[2]
  Potency: 11.9 µM (active)
[3]
  Potency: inactive
[5]
  Potency: 5.62 µM (active)
[6]
  Potency: 3.55 µM (active)
[7]
  Potency: 17.8 µM (active)
[8]
  Potency: 63.1 µM (active)
[9]
  Potency: 31.6 µM (active)

## CC12NC(Cc3ccccc31)c1ccccc12 (centres undefined)
[1]
  Potency: inactive
[2]
  Potency: inactive

## C[C@H]1C2Cc3ccc(O)cc3[C@@]1(C)CCN2CC1CC1
[1]
  Potency: inactive
[2]
  Potency: inactive

## C[N+](C)(C)CCOC(=O)CBr
[1]
  Potency: inactive
[2]
  Potency: inactive
[3]
  Potency: inactive
[4]
  Potency: inactive

## C[N+](C)(C)CC#CCN1CCCC1=O
[1]
  Potency: 28.2 µM (active)
[2]
  Potency: inactive
[3]
  Potency: inactive
[4]
  Potency: inactive

## C[C@@H]1[C@@H]2Cc3ccc(O)cc3[C@@]1(C)CCN2CC1CC1
Furin (Homo sapiens)
  Potency: inactive
[2]
  Potency: inactive
[4]
  Potency: inactive
[10]
  outcome: inactive
[11]
  outcome: inactive
[12]
  Potency: inactive

## C[C@H](N)Cc1cccc(C(F)(F)F)c1
[1]
  Potency: inactive
[2]
  Potency: inactive
[4]
  Potency: inactive

## C=CCN1CCC23c4c5ccc(O)c4O[C@H]2C(=O)CC[C@@]3(O)C1C5 (some centres undefined)
[2]
  Potency: inactive

## CCCN1CCc2cc(O)cc3c2[C@H]1Cc1ccc(O)c(O)c1-3
[1]
  Potency: 35.5 µM (active)
[2]
  Potency: 26.7 µM (active)
[4]
  Potency: inactive

## CN1CCc2cccc(Cl)c2CC1
[1]
  Potency: inactive
[2]
  Potency: inactive
[4]
  Potency: inactive

## N[C@@]1(C(=O)O)CC[C@@H](C(=O)O)C1
[1]
  Potency: inactive
[2]
  Potency: inactive
[4]
  Potency: inactive

## C[C@@H]1O[C@@H](O[C@H]2C[C@@H](O)[C@]3(CO)[C@@H]4C(CC[C@]3(O)C2)[C@@]2(O)CC[C@H]([C@@H]3COC(=O)C3)[C@@]2(C)C[C@H]4O)[C@H](O)[C@H](O)[C@H]1O (some centres undefined)
[1]
  Potency: inactive
[2]
  Potency: inactive
[4]
  Potency: inactive

## CCCN1CC[C@@H]2c3cc(O)ccc3CC[C@@H]21
[1]
  Potency: inactive
[2]
  Potency: inactive
[4]
  Potency: inactive

## CC(C)(C)c1o[nH]c(=O)c1CC(N)C(=O)O (centres undefined)
[1]
  Potency: inactive
[2]
  Potency: inactive
[4]
  Potency: inactive

## COc1ccc2[nH]c3c(c2c1)CCNC3
[2]
  Potency: 26.7 µM (active)

## CC1(C(=O)O)C2CCC(O2)C1(C)C(=O)O (centres undefined)
[1]
  Potency: inactive
[2]
  Potency: inactive
[4]
  Potency: inactive

## CC(C)(O)[C@@H]1C2OC(=O)[C@@H]1[C@]1(O)C[C@H]3O[C@]34C(=O)O[C@H]2[C@]14C (tested in a mixture with another compound)
[2]
  Potency: inactive

## NC(=O)c1ccc(OCC(O)CN2CC=C(c3ccc(F)cc3)CC2)cc1 (centres undefined)
[2]
  Potency: inactive

## Cc1c2ccncc2c(C)c2c1[nH]c1ccccc12
[2]
  Potency: 21.2 µM (active)
